Drawing on PubChem BioAssay (NCI), this text covers growth for 40 molecules.

This is part of a sample that, as a whole, favours compounds with a hit. Of some 83,000 tested, about 20% had one in any assay.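 The endpoint reported here, percent growth, reads 100 for growth as untreated, 0 for no net growth and -100 for all cells dead.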 Activity calls are given as the source filed them.

The test system of this assay is KM12 colon. Nature of the assay: NCI-60 one-dose screen, 48 h (100 = growth as untreated, 0 = no growth, -100 = all killed). To be noted: 10 µM unless noted. As to the method:
Growth inhibition of the KM12 human tumor cell line is measured as a screen for anti-cancer activity. Cells are grown in 96 well plates and exposed to the test compound for 48 hours. Compounds are tested at a single concentration, which is 10^-5 M for most compounds. The reported endpoint is percent growth (GI% or GIPRCNT), where numbers from 0 - 100% represent growth inhibition, and numbers from -100% - 0 represent cell death. For example, a value of 40 represents 60% growth inhibition. A value of 0 means no net growth occurred over the course of the experiment. A value of -40 indicates 40% of cells at the beginning of the experiment died by the end of the experiment. A value of -100 means all cells are dead at the end of the experiment.
NCI-60 Human Tumor Cell Lines Screen was performed using the standard one-dose NCI protocol, which is described in more detail at https://dtp.cancer.gov/discovery_development/nci-60/default.htm.
Compounds with GIPRCNT values below 10 were considered active. Activity score was based on GIPRCNT using the following formula: […]
Score is 0 for GIPRCNT values of 100 or above, 50 for GIPRCNT values of 0, and 100 for GIPRCNT values of -100.
Regarding `CS(=O)(=O)c1ccc(/C(=N/N=C(N)N)c2ccc(F)cc2)cc1`, the growth was 58.2% (inactive).

On to `O=c1[nH][nH]c(-c2ccc(F)cc2)c1-c1nc2ccccc2s1`, for which the growth was 105% (inactive).

As to `Clc1cccc(/C=N/Nc2nc(N/N=C/c3cccc(Cl)c3)nc(N3CCCCC3)n2)c1`, the growth is 91.1% (inactive).

Regarding `CCc1cc(OC(=O)N2CCN(CCC(C)(COC(C)(C)C)COC(C)(C)C)CC2)ccc1Nc1cc(-c2ccc(-n3cccn3)cc2)[nH]n1`, the growth was 85.6% (inactive).

Turning to `CC(=O)c1c([Si](C)(C)C)c2cc(C#N)ccn2c1C(=O)c1ccc(Br)cc1`, the growth was 88.3% (inactive).

As for `COc1ccc(/C=N/NC(=O)c2c(N)nn(C)c2Nc2ccccc2)cc1`, the growth was 27.8% (inactive).

As for `CC(C)(C)Nc1nc2c(OCCc3ccccc3)cccn2c1-c1cccc(Oc2ccccc2)c1`, the growth was 14% (inactive).

Consider `O=C1/C(=C/c2cc(F)cc(F)c2)Cc2cc3c(cc21)OCO3`, for which the growth is 34.6% (inactive).

In the case of `COc1ccc(/C=N/NC(=O)CSc2nc(-c3cnccn3)cc(-c3cccs3)c2C#N)cc1`, the growth was 64.7% (inactive).

In the case of `COc1cccc2c1[C@H](OC)[C@]13O[C@@]1(C2=O)[C@H](O)[C@H](C)[C@@](O)(C(=O)[C@@H]1O[C@H]1C)[C@@H]3O`, the growth is -31.1% (active).

For the molecule `COc1ccc(C2CC(c3cccc(OCCCCOc4cccc(C5=NN(C(C)=O)C(c6ccc(OC)cc6)C5)c4)c3)=NN2C(C)=O)cc1` (stereo not given), the growth was 70.5% (inactive).

For `C#Cc1nc(C(=O)NCCCCCCC(=O)NO)cs1`, the growth is -7.86% (active).

Consider `COc1cc(-c2nc(-c3ccccc3)[nH]c2-c2ccnc(NCCCNS(=O)(=O)c3ccc(C)cc3)n2)ccc1F`, for which the growth is 90.1% (inactive).

For the molecule `Cn1cc(-c2nn3cc(-c4ccncc4)nc3s2)c2cc(Br)ccc21`, the growth is 65.8% (inactive).

As for `COC(=O)c1ccc(NC2=C(Cl)C(=O)C(C)=C(C)C2=O)cc1`, the growth was 6.69% (active).

Regarding `O=C(Nc1ccc(N2CCOCC2)cc1)Nc1ccc2c(ccn2C(=O)c2cccc(F)c2)c1`, the growth was 74.1% (inactive).

As for `Cc1cc(NS(=O)(=O)c2ccc(NC(=O)CSc3nc4ccccc4c(=O)n3-c3ccccc3)cc2)no1`, the growth is 94.5% (inactive).

As for `CC(C)Sc1nc(-c2ccccc2)c(C#N)c(N2CCOCC2)n1`, the growth was 88.3% (inactive).

Consider `Cn1c(SCC(=O)c2ccc(Br)cc2)nc2ccccc2c1=O`, for which the growth was 98.7% (inactive).

For `C#C[C@]1(O)CC[C@H]2[C@@H]3CC=C4c5sc(Nc6ncccc6C)nc5CC[C@]4(C)[C@H]3CC[C@@]21C`, the growth was 3.23% (active).

As to `Clc1cccc(/C=N/Nc2nc(N/N=C/c3cccc(Cl)c3)nc(N3CCOCC3)n2)c1`, the growth was 30.2% (inactive).

For the molecule `Brc1cc(-c2cc(-c3ccc4c(c3)OC=CO4)[nH]n2)cs1`, the growth was 64.2% (inactive).

As for `CCN(CC)c1ccc(/C=N/NC(=O)c2ccc(NS(C)(=O)=O)cc2)cc1`, the growth was 18.1% (inactive).

On to `Nn1c(=O)n(-c2cccc(C(F)(F)F)c2)c(=O)c2cc(-c3ccc(F)cc3F)ccc21`, for which the growth was 8.93% (active).

Take `COC(=O)CNC(=O)c1cccc(-c2cc(=O)c3c(OC)c(OC)c(OC)cc3o2)c1`: the growth was 103% (inactive).

Take `O=S(=O)(Oc1ccc(-c2cn3ccoc3n2)cc1)c1cccc(C(F)(F)F)c1`: the growth was 95.7% (inactive).

Consider `O=C(Nc1ccc(N=Cc2c(O)[nH]c3ccccc23)cc1)Nc1ccc(S(=O)(=O)Nc2ncccn2)cc1`, for which the growth is 50.9% (inactive).

As for `O=C(Nc1cccc(C(F)(F)F)c1)N1CCN(c2cc(-c3cn(-c4ccccc4)nc3-c3cccc(O)c3)ccn2)CC1`, the growth was 32% (inactive).

As for `CSc1ccc(/C(=N/N=C(N)N)c2ccc(F)cc2)cc1`, the growth was 9.6% (active).

For the molecule `Fc1cccc(Cl)c1/C=N/Nc1nc(N/N=C/c2c(F)cccc2Cl)nc(N2CCCCC2)n1`, the growth was 10.8% (inactive).

Consider `N#Cc1nc(-c2ccccc2)oc1N1CCC(C2(C(F)(F)F)N=N2)CC1`, for which the growth is 96.2% (inactive).

Take `NC(=O)c1c(NC(=O)c2ccc(C(F)(F)F)cc2)sc2c1CCC(=O)C2`: the growth was 3.34% (active).

Turning to `CC(=O)C1=C(C)NC(NNc2ccccc2)=NC1c1ccc([N+](=O)[O-])cc1` (stereo not given), the growth was 67.3% (inactive).

Consider `O=C(COc1ccc(/C=C2\C(=O)Nc3ccc(Cl)cc32)cc1)Nc1ccc(Cl)cc1`, for which the growth is 43.2% (inactive).

As to `CCN(CC)c1ccc(/C=N/NC(=O)c2ccc(S(N)(=O)=O)cc2)c(O)c1`, the growth is 24.2% (inactive).

`COc1cc(C(=O)c2cc(C(C)=O)c3c(C)cccn23)cc(OC)c1OC`: the growth is 96.5% (inactive).

Turning to `O=C(CSc1nc2ccccc2c(=O)n1-c1ccccc1)Nc1ccc(S(=O)(=O)Nc2nccs2)cc1`, the growth was 94.4% (inactive).

Consider `O=C1[C@H]2Cc3c([nH]c4ccccc34)[C@H](c3ccc(Cl)cc3)N2C(=O)CN1C1CCN(CC2CCCCC2)CC1`, for which the growth was 62% (inactive).

Consider `N#Cc1c(-c2ccc(Br)cc2)cc(-c2c[nH]c3ccccc23)nc1N`, for which the growth was 28% (inactive).

For the molecule `O=C1Nc2ccccc2/C1=C/c1ccc(OCC(=O)c2ccccc2)cc1`, the growth was 99.9% (inactive).
